# Changes are numbered by the printed parent chain. Whole data set: some 9,900 sequences, median “r (bound/input frequency ratio)” near 0.7, cut for the highest 2% near 6.5. For the sample, the highest values were picked, then their nearest neighbours and some sequences at random.
# B1: ENSMUSG00000061578.1458|Ksr2|90:94 (ssRNA)
# RNA: GGGAGUUCUACAGUCCGACGAUCGCUUCGAUAUCCGCAUGCUAGAAUGAAUGGAUGAUGGAUGAAUGGAUGGGUAGGUGGGUAGAUAGGUAUAUGAAUGAAUGGAUGAAUGGAUGGGUGAAUGGAUGGAUAGCAUACUGAAUAAAUGGAUGGAUGGAUGGAUUGAUUUGUGAAUGAAUGGAUGAAUGGAUGGGUAGGUGGGUGGAUGCAUAGGCAAGUAGAUGAAUGAAUAUGUGGGUAGAAGGGUGAGUGGGUGGAUGAAUGGAUGGAUAGGUUGGUAGGUUAAUGUAUUCGUGGAUGGGUGCUCUUGCGGUCGCACUAGUGUGGAAUUCUCGGGUGUCAAGG
# B2: ENSMUSG00000061578.1460|Ksr2|78:82 (ssRNA)
# RNA: GGGAGUUCUACAGUCCGACGAUCGCUUCGAUAUCCGCAUGCUAGAUGGAUGAAUGGAUGGGUAGGUGGGUAGAUAGGUAUAUGAAUGAAUGGAUGAAUGGAUGGGUGAAUGGAUGGAUAGCAUACUGAAUAAAUGGAUGGAUGGAUGGAUUGAUUUGUGAAUGAAUGGAUGAAUGGAUGGGUAGGUGGGUGGAUGCAUAGGCAAGUAGAUGAAUGAAUAUGUGGGUAGAAGGGUGAGUGGGUGGAUGAAUGGAUGGAUAGGUUGGUAGGUUAAUGUAUUCGUGGAUGGGUGAAUGGAUGGAUGCUCUUGCGGUCGCACUAGUGUGGAAUUCUCGGGUGUCAAGG
# B3: ENSMUSG00000061578.1464|Ksr2|54:58 (ssRNA)
# RNA: GGGAGUUCUACAGUCCGACGAUCGCUUCGAUAUCCGCAUGCUAGGUAGAUAGGUAUAUGAAUGAAUGGAUGAAUGGAUGGGUGAAUGGAUGGAUAGCAUACUGAAUAAAUGGAUGGAUGGAUGGAUUGAUUUGUGAAUGAAUGGAUGAAUGGAUGGGUAGGUGGGUGGAUGCAUAGGCAAGUAGAUGAAUGAAUAUGUGGGUAGAAGGGUGAGUGGGUGGAUGAAUGGAUGGAUAGGUUGGUAGGUUAAUGUAUUCGUGGAUGGGUGAAUGGAUGGAUGGAUAGAUAGAUGGGAAGGUGGAUGCUCUUGCGGUCGCACUAGUGUGGAAUUCUCGGGUGUCAAGG
# B4: ENSMUSG00000061578.1457|Ksr2|1:5;96:100 (ssRNA)
# RNA: GGGAGUUCUACAGUCCGACGAUCGCUUCGAUAUCCGCAUGCUACAUACUGAAUGAAUGGAUGAUGGAUGAAUGGAUGGGUAGGUGGGUAGAUAGGUAUAUGAAUGAAUGGAUGAAUGGAUGGGUGAAUGGAUGGAUAGCAUACUGAAUAAAUGGAUGGAUGGAUGGAUUGAUUUGUGAAUGAAUGGAUGAAUGGAUGGGUAGGUGGGUGGAUGCAUAGGCAAGUAGAUGAAUGAAUAUGUGGGUAGAAGGGUGAGUGGGUGGAUGAAUGGAUGGAUAGGUUGGUAGGUUAAUGUAUUCGUGGACUCUUGCGGUCGCACUAGUGUGGAAUUCUCGGGUGUCAAGG
# B5: ENSMUSG00000061578.1464|Ksr2 (ssRNA)
# RNA: B3 RNA with C97G, A98U, U99A, A100U, C101G
# B6: ENSMUSG00000061578.1461|Ksr2|72:76 (ssRNA)
# RNA: GGGAGUUCUACAGUCCGACGAUCGCUUCGAUAUCCGCAUGCUAUGAAUGGAUGGGUAGGUGGGUAGAUAGGUAUAUGAAUGAAUGGAUGAAUGGAUGGGUGAAUGGAUGGAUAGCAUACUGAAUAAAUGGAUGGAUGGAUGGAUUGAUUUGUGAAUGAAUGGAUGAAUGGAUGGGUAGGUGGGUGGAUGCAUAGGCAAGUAGAUGAAUGAAUAUGUGGGUAGAAGGGUGAGUGGGUGGAUGAAUGGAUGGAUAGGUUGGUAGGUUAAUGUAUUCGUGGAUGGGUGAAUGGAUGGAUGGAUAGACUCUUGCGGUCGCACUAGUGUGGAAUUCUCGGGUGUCAAGG
# B7: ENSMUSG00000029636.187|Wasf3 (ssRNA)
# RNA: GGGAGUUCUACAGUCCGACGAUCGCUUCGAUAUCCGCAUGCUAAAUUUUAAAAAGUACCUCACAAGAUAAACUUGAUUCAGCCAGUUGCCCGGGCAGAGACCUGACUUCCCCUCUCCUGCCCUGAUCCUUUUUACCAAAUGGCGAUUCCAUAGUCCUGGCUGAGGCAGGGGCUCAAAGUCCAGUGUCUGCUUUGCAAUUCUGGAAGGACAGCUGCUUAUUUAAAUAAGUCUGUGAUAUCCGCAGGCUUGGGUUACAGGGAGGACCUUGCAGAGGGACCAGGACACUGCCUUCCCUUAGGUGCACUCUUGCGGUCGCACUAGUGUGGAAUUCUCGGGUGUCAAGG
# B8: ENSMUSG00000058297.289|Spock2 (ssRNA)
# RNA: GGGAGUUCUACAGUCCGACGAUCGCUUCGAUAUCCGCAUGCUAAGAGAGAGAGAGAGAGAGAGAGAGAAAGAGAGAGAGAAUGAGAGAGAAUGAGAGAGAGAAUACCCGAGGGCCACCCUGAUGCCCAGGAAGAGUGAGGGCAGCCCCCUGUGUGGUGGAAGAGGCUGGGCAGCUAGCUACUGGGGACCUUGUGCUGAGGCUUCCAGGACAAAGCCCCAGUCUGGCUCUCCCCCAGCCUCUCAGGGGCACUGGCUGGUCACAUCCACUGAGUAUUGAUCGGUUGGACUUUAGGGAAGAGCCUCCUCUUGCGGUCGCACUAGUGUGGAAUUCUCGGGUGUCAAGG
# B9: ENSMUSG00000043670.285|Diras1 (ssRNA)
# RNA: GGGAGUUCUACAGUCCGACGAUCGCUUCGAUAUCCGCAUGCUAGAGUGGGAGGUAGAAUGAGAGAGAGUGUGUAUUGGAAGGGAGAGAGAGAGUGUGAGAGAGUGUGAGAGAGAGACAGAGACAGAGAUAAAGGAGAUAAAGAGAGACAAAGACAUGGUCACAAAGAGACAGAGAAGCAGAAAGAAGGCUGAAGCCAGAUGACCAAGUAGGCCGGACCCCACUGUGUUCCCUUCUGUGUGCCAGGCACAGGGAGAGCCACAGCCUGAAGCCUGAGUCUGAGCAUAGCUGAGCCCUGACCUCUACUCUUGCGGUCGCACUAGUGUGGAAUUCUCGGGUGUCAAGG
# B10: ENSMUSG00000043670.283|Diras1 (ssRNA)
# RNA: GGGAGUUCUACAGUCCGACGAUCGCUUCGAUAUCCGCAUGCUAGAGAGGGAGGGAGAGUGGGAGGUAGAAUGAGAGAGAGUGUGUAUUGGAAGGGAGAGAGAGAGUGUGAGAGAGUGUGAGAGAGAGACAGAGACAGAGAUAAAGGAGAUAAAGAGAGACAAAGACAUGGUCACAAAGAGACAGAGAAGCAGAAAGAAGGCUGAAGCCAGAUGACCAAGUAGGCCGGACCCCACUGUGUUCCCUUCUGUGUGCCAGGCACAGGGAGAGCCACAGCCUGAAGCCUGAGUCUGAGCAUAGCUGAGCUCUUGCGGUCGCACUAGUGUGGAAUUCUCGGGUGUCAAGG
# B11: ENSMUSG00000043670.284|Diras1 (ssRNA)
# RNA: GGGAGUUCUACAGUCCGACGAUCGCUUCGAUAUCCGCAUGCUAGAGGGAGAGUGGGAGGUAGAAUGAGAGAGAGUGUGUAUUGGAAGGGAGAGAGAGAGUGUGAGAGAGUGUGAGAGAGAGACAGAGACAGAGAUAAAGGAGAUAAAGAGAGACAAAGACAUGGUCACAAAGAGACAGAGAAGCAGAAAGAAGGCUGAAGCCAGAUGACCAAGUAGGCCGGACCCCACUGUGUUCCCUUCUGUGUGCCAGGCACAGGGAGAGCCACAGCCUGAAGCCUGAGUCUGAGCAUAGCUGAGCCCUGACUCUUGCGGUCGCACUAGUGUGGAAUUCUCGGGUGUCAAGG
# B12: ENSMUSG00000058297.290|Spock2 (ssRNA)
# RNA: GGGAGUUCUACAGUCCGACGAUCGCUUCGAUAUCCGCAUGCUAAGAGAGAGAGAGAGAGAGAAAGAGAGAGAGAAUGAGAGAGAAUGAGAGAGAGAAUACCCGAGGGCCACCCUGAUGCCCAGGAAGAGUGAGGGCAGCCCCCUGUGUGGUGGAAGAGGCUGGGCAGCUAGCUACUGGGGACCUUGUGCUGAGGCUUCCAGGACAAAGCCCCAGUCUGGCUCUCCCCCAGCCUCUCAGGGGCACUGGCUGGUCACAUCCACUGAGUAUUGAUCGGUUGGACUUUAGGGAAGAGCCUCCUCCUUCUCUUGCGGUCGCACUAGUGUGGAAUUCUCGGGUGUCAAGG
# B13: ENSMUSG00000058297.292|Spock2 (ssRNA)
# RNA: GGGAGUUCUACAGUCCGACGAUCGCUUCGAUAUCCGCAUGCUAAGAGAGAAAGAGAGAGAGAAUGAGAGAGAAUGAGAGAGAGAAUACCCGAGGGCCACCCUGAUGCCCAGGAAGAGUGAGGGCAGCCCCCUGUGUGGUGGAAGAGGCUGGGCAGCUAGCUACUGGGGACCUUGUGCUGAGGCUUCCAGGACAAAGCCCCAGUCUGGCUCUCCCCCAGCCUCUCAGGGGCACUGGCUGGUCACAUCCACUGAGUAUUGAUCGGUUGGACUUUAGGGAAGAGCCUCCUCCUUCCCAUUCCUUUCCUCUUGCGGUCGCACUAGUGUGGAAUUCUCGGGUGUCAAGG
# B14: ENSMUSG00000058297.293|Spock2 (ssRNA)
# RNA: GGGAGUUCUACAGUCCGACGAUCGCUUCGAUAUCCGCAUGCUAAAAGAGAGAGAGAAUGAGAGAGAAUGAGAGAGAGAAUACCCGAGGGCCACCCUGAUGCCCAGGAAGAGUGAGGGCAGCCCCCUGUGUGGUGGAAGAGGCUGGGCAGCUAGCUACUGGGGACCUUGUGCUGAGGCUUCCAGGACAAAGCCCCAGUCUGGCUCUCCCCCAGCCUCUCAGGGGCACUGGCUGGUCACAUCCACUGAGUAUUGAUCGGUUGGACUUUAGGGAAGAGCCUCCUCCUUCCCAUUCCUUUCUGCCACCUCUUGCGGUCGCACUAGUGUGGAAUUCUCGGGUGUCAAGG
# B15: ENSMUSG00000058297.287|Spock2 (ssRNA)
# RNA: GGGAGUUCUACAGUCCGACGAUCGCUUCGAUAUCCGCAUGCUAAGAGAGAGAGAGAGAGAGAGAGAGAGAGAGAGAGAGAAAGAGAGAGAGAAUGAGAGAGAAUGAGAGAGAGAAUACCCGAGGGCCACCCUGAUGCCCAGGAAGAGUGAGGGCAGCCCCCUGUGUGGUGGAAGAGGCUGGGCAGCUAGCUACUGGGGACCUUGUGCUGAGGCUUCCAGGACAAAGCCCCAGUCUGGCUCUCCCCCAGCCUCUCAGGGGCACUGGCUGGUCACAUCCACUGAGUAUUGAUCGGUUGGACUUUACUCUUGCGGUCGCACUAGUGUGGAAUUCUCGGGUGUCAAGG
# Target: TDP-43 (Homo sapiens, UniProt Q13148 1-414)
# Assay: RNA Bind-n-Seq with designed 260-mer pool; 25 mM Tris-HCl, 150 mM KCl, 3 mM MgCl2, BSA (printed 500 mg/mL), 20 units/mL SUPERase IN; pH not stated; 500 nM RNA pool, 1 h, 4 C; TDP-43 5, 50, 500 nM; high values mean tight binding
# Details: protein: recombinant; tags: SBP (GST cleaved off with PreScission; pGEX-GST-SBP)
# Procedure, shortened: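 Streptavidin beads captured recombinant SBP-tagged TDP-43 at 5, 50 or 500 nM, and the beads were incubated for 1 h at 4 °C with 500 nM of an in vitro-transcribed pool of 260-nt 3′ UTR oligos in 25 mM Tris-HCl, 150 mM KCl, 3 mM MgCl2, BSA and SUPERase IN. After washing, bound RNA was eluted with biotin, reverse transcribed, PCR-amplified and sequenced. Binding is reported as R, the mapped-read-normalized abundance of each oligo in the bound sample divided by its abundance in the input. Two independent protein batches served as duplicates.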
# Sequence of TDP-43 (Q13148 whole entry): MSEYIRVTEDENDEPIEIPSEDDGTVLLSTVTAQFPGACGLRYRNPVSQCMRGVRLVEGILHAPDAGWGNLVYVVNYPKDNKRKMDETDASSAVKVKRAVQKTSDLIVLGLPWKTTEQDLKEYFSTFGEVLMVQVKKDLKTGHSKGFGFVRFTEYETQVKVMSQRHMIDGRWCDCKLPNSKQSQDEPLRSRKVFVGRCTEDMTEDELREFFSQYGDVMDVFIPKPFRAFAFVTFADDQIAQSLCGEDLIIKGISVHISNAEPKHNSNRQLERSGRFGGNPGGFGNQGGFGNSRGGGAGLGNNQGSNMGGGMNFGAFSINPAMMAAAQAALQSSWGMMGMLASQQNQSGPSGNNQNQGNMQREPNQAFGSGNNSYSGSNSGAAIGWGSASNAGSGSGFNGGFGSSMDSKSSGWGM
row,Binder,binding signal
1,B1,6.91 R (bound/input frequency ratio)
2,B2,5.37 R (bound/input frequency ratio)
3,B3,7.9 R (bound/input frequency ratio)
4,B4,5.06 R (bound/input frequency ratio)
5,B5,5.55 R (bound/input frequency ratio)
6,B6,4.58 R (bound/input frequency ratio)
7,B7,0.317 R (bound/input frequency ratio)
8,B8,7.91 R (bound/input frequency ratio)
9,B9,6.66 R (bound/input frequency ratio)
10,B10,4.07 R (bound/input frequency ratio)
11,B11,5.75 R (bound/input frequency ratio)
12,B12,8.79 R (bound/input frequency ratio)
13,B13,6.42 R (bound/input frequency ratio)
14,B14,2.36 R (bound/input frequency ratio)
15,B15,7.5 R (bound/input frequency ratio)

# From publication PMC12864922, “TDP-43 directly inhibits mRNA accumulation in neurites through modulation of mRNA stability”
